Shown are actives, neighbours in structure and some others; about 14% of the full set was active somewhere.
Lassa entry inh – Lassa virus entry inhibition; Lassa virus pseudotype entry inhibition, cell reporter; 300,000 tested, 1.2% active; AID 540256; Potency, µM (titrated, usually from 37.9 µM), without a hit: top-dose activity change, negative = inhibition, usual class: inhibitors; calls by dose curve; tested in HEK293 cells; also: potency is read from the fitted curve at half-maximal effect; nearly all actives have a fitted effect of over 50% in size
Pf growth 48h – inhibits P. falciparum growth in the first generation, 48 h. P. falciparum luciferase growth in erythrocytes, 48 h. Potency, µM (series often up to 28.7 µM), inactives show top-dose activity change, negative = inhibition, usual class: inhibitors. 310,000 tested, 5.9% active; also: potency is read from the fitted curve at half-maximal effect
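Growth was read as firefly luciferase luminescence after a 48 h, 37 C, 5% CO2 exposure of compounds to reporter-bearing P. falciparum cultures (0.1% parasitemia, 2% hematocrit final) in Albumax-supplemented RPMI 1640.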
HCV inh – HCV inhibition. Potency, µM (series often up to 41.8 µM), for inactives: top-dose activity change, negative = inhibition, hits mostly inhibitors. AID 651820. Huh7.5.1 HCVcc-Cre infection, luciferase reporter, 44 h. 340,000 tested, 3.4% active; also: potency is read from the fitted curve at half-maximal effect
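After 44 h co-culture of compound, cells and HCVcc-Cre (~0.5 moi), substrate is added for 15 min at room temperature and luciferase measured over 15 sec. Cells were seeded at 1,000/well and pre-cultured 4 h.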
Pf growth 96h – inhibits malaria parasite growth, 96 h; P. falciparum luciferase reporter growth, 96 h; Potency, µM (series often up to 28.7 µM), without a hit: top-dose activity change, negative = inhibition, actives largely listed as inhibitors; 320,000 tested, 6.9% active; also: potency is read from the fitted curve at half-maximal effect
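Erythrocytes infected with luciferase-expressing P. falciparum were dispensed at 2% hematocrit and 0.05% parasitemia (final), then incubated with compounds 96 hours at 37 C in 5% CO2. Luminescence after detection reagent addition reported growth.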
MARV entry inh – inhibitors of Marburg virus binding or cell entry; Marburg virus pseudotyped entry inhibition, cell reporter; Potency, µM (highest dose often 37.8 µM), for inactives: at the top dose activity change, negative = inhibition, most hits filed as inhibitors; 300,000 tested, 1.8% active; calls by dose curve; tested in HEK293 cells; also: potency is read from the fitted curve at half-maximal effect
HCMV inh – blocks human cytomegalovirus replication; HFF cells, HCMV-luciferase reporter, 72 h; active compounds read low; activity change, negative = inhibition, % at 57.5 µM; 410,000 tested, 4.5% active; AID 1259415; in the data active = activity change below about -60%; inconclusive = no clear call, values can overlap the other calls; inactive = above about -39%
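After 16 h attachment at 37C, HFF cells received test compound and HCMV-luciferase (1 PFU/cell); reporter luminescence read 72 h later, data normalized against buffer-only and known inhibitor Salinomycin.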
Numbers without * were called inactive; ? = inconclusive; . = no result given; [ ] = remark or other dose. Unless noted, calls follow the shape of the dose curve; as a rule, active = well fitted inhibition curve with a large enough effect; inconclusive = small, poorly fitted or top-dose-only effect, or another doubt; inactive = no such curve, though single readings can be large or run the other way. % is scaled to controls: 0 for no effect and ±100 for the full control effect.

SMILES | Lassa entry inh | Pf growth 48h | HCV inh | Pf growth 96h | MARV entry inh | HCMV inh
CSC(=S)NN=C(C)c1cccc(C)n1 | ? | . | 4µM* | . | 5µM* | -80*
COc1ccc2sc(-c3ccc(N(C)C)cc3)c(C#CCCO)c2c1 | . | ? | 1.4µM* | ? | . | 36
COCCn1c(N)c(C(=O)c2cccc(S(=O)(=O)N3CCCCCC3)c2)c(=O)[nH]c1=O | . | ? | -5% | ? | . | -19
Cc1cc(N2CCC(C)CC2)nc2ccc(NC(=O)Cc3c(F)cccc3Cl)cc12 | 9%[46.1 µM] | . | . | . | 2%[46.1 µM] | -28
CCOc1ccc(CNS(=O)(=O)c2cc(-c3cc(C)no3)ccc2C)cc1OC | 24%[46.1 µM] | . | . | . | . | 0
COc1cccc(C2=NOC(C(=O)NCc3ccco3)C2)c1 (stereo not drawn) | ? | -6% | 19% | ? | -26% | -10
Fc1ccc(-c2cc(-c3nc(-c4ccccc4)no3)[nH]n2)cc1 | ? | . | . | . | . | -29
COc1ccc(C2c3c(n(C)c4ccccc34)C(=O)N2CC(=O)Nc2cccc(Cl)c2C)cc1 (stereo not drawn) | 0%[46.1 µM] | . | . | . | . | 0
CCOc1ccccc1NC(=O)C(C)n1nnc2sc3c(c2c1=O)CCCC3 (stereo not drawn) | 16%[46.1 µM] | . | . | . | 11%[46.1 µM] | -2
O=C(C1CCC(=O)N(C2CCCC2)C1)N1CCN(c2ccc(Cl)cc2)CC1 (stereo not drawn) | . | ? | -12% | 288% | . | -15
CCn1c(NC(=O)/C=C/c2ccc(F)cc2)nc2ccccc21 | ? | 12µM* | ? | ? | ? | ?
CCOc1ccc(NC(=O)N(Cc2ccc(CC)cc2)Cc2cn[nH]c2-c2ccc(OC)cc2)cc1 | 9%[46.1 µM] | . | . | . | 11%[46.1 µM] | ?
COc1cc(Cl)c(C)cc1NC(=O)c1cc2ccc3cccnc3c2[nH]1 | -9%[46.1 µM] | . | . | . | . | 110
COC(=O)c1ccc(NC(=O)CC2C(=O)N(c3cccc(OC)c3)C(=O)N2C(C)C)cc1 (stereo not drawn) | ? | . | . | . | . | 13
O=C(/C=C/c1ccc(S(=O)(=O)N2CCOCC2)cc1)NC(=S)NCCCn1ccnc1 | ? | ? | 22µM* | ? | ? | -82*
CC(C)c1ccc(NC(=O)COC(=O)Cn2cnc3c2c(=O)n(C)c(=O)n3C)cc1 | . | . | . | . | . | 18
O=C(NCc1ccco1)Nc1cccc(-c2ccccc2)c1 | 11%[46.1 µM] | . | -10% | . | -20%[46.1 µM] | -24
CC(=O)NCCc1ccc(S(=O)(=O)N2CCOCC2)cc1 | 0% | 14% | 0% | . | 9% | 1
O=C(N/N=C/c1ccc(Cl)c([N+](=O)[O-])c1)c1cc(-c2ccc3c4c(cccc24)CC3)n[nH]1 | 6.3µM* | ? | -8% | ? | ? | -74*
CC(C)(C)OC(=O)N1CCc2onc(-c3ccc(Br)cc3)c2C1=O | . | . | . | . | . | -29
CCCN1C(=O)/C(=C\C=C2\N(CC)c3ccccc3C2(C)C)SC1=S | -26%[46.1 µM] | 5.2µM* | ? | -4% | 17%[46.1 µM] | -19
CCn1nccc1NC(=O)c1csc([C@H]2C[C@H](O)[C@@H](CO)O2)n1 | . | . | . | . | . | -3
CCOC(=O)C(O)C1CCc2c([nH]c3ccc(C)cc23)C1=O (stereo not drawn) | 11µM* | ? | ? | 42% | ? | 29
CCOC(=O)c1c(C)[nH]c(C)c1S(=O)(=O)N1CCCC(C(=O)N2CCN(c3cccc(Cl)c3)CC2)C1 (stereo not drawn) | ? | . | . | . | . | -73*
COc1ccccc1Cn1ccn(Cc2c(F)cccc2Cl)c(=O)c1=O | -12%[46.1 µM] | . | . | . | . | 23
SMILES | Lassa entry inh | Pf growth 48h | HCV inh | Pf growth 96h | MARV entry inh | HCMV inh
Cc1oc(-c2cccc(F)c2)nc1CN1CCCCC1CCc1ccccn1 (stereo not drawn) | . | 13µM* | -15% | ? | . | -17
COc1ccc(Cl)cc1NC(=O)c1c(NCc2cccnc2)sc2c1CCC(C)C2 (stereo not drawn) | 2%[46.1 µM] | . | . | . | . | -29
CC(C)(C)c1ccc(Cn2nnc3c(=O)[nH]c(C4CCN(C(=O)c5ccco5)CC4)nc32)cc1 | ? | 6.6µM* | 15% | -2% | ? | -15
CCOc1cc(/C=C2\CCC/C(=C\c3cc(Cl)c(O)c(OCC)c3)C2=O)cc(Cl)c1O | 8.9µM* | ? | ? | 3.3µM* | 11µM* | -98*
O=C(CSc1nc2ccccc2[nH]1)NC1CCCc2ccccc21 (stereo not drawn) | 5% | 3% | ? | ? | 5% | -37
CCCCCOc1ccc(Cn2ccnc2)cc1[N+](=O)[O-] | 6% | ? | 11µM* | ? | -14% | ?
Cc1cc(C)cc(NS(=O)(=O)c2ccc3c(c2)c(=O)n(C)c(=O)n3C)c1 | ? | 12µM* | 6.3µM* | . | ? | ?
CCOc1ccc(CCN2C(=S)N([C@@H](Cc3ccc(O)cc3)CN3CCC[C@@H]3CN3C(=S)NC[C@@H]3Cc3ccc(O)cc3)C[C@@H]2Cc2ccc(O)cc2)cc1 | . | . | . | . | . | -26
CCCCN(C)CCNC(=O)c1c[nH]c2ccc(S(=O)(=O)N(CC)CC)cc2c1=O | ? | 3.7µM* | 9% | -19% | -2% | -20
O=C(Nc1ccc(F)c(Cl)c1)c1cc(C2CCCN(S(=O)(=O)c3ccccc3)C2)on1 (stereo not drawn) | . | . | . | . | . | -69*
O=C(NCc1cccs1)c1nc2c(nnn2Cc2ccccc2Cl)c(=O)[nH]1 | 11µM* | 4.1µM* | 5µM* | -27% | ? | -102*
CC(C)(C)OC(=O)NCc1ccc(CNC(=O)c2[nH]cnc2C(=O)N[C@@H](Cc2ccccc2)C(=O)OCc2ccccc2)cc1 | . | ? | -12% | 3.3µM* | . | 38
CCN1CCN(c2nc3c(c(=O)[nH]c(=O)n3C)n2CCCSc2ncccn2)CC1 | -1% | -12% | 8% | ? | 21% | 52
Cc1cc(C(=O)OC(C)C(=O)Nc2nc(-c3ccccc3)cs2)c(C)o1 (stereo not drawn) | 13µM* | -1% | ? | . | ? | -8
Nc1sccc1C(=O)NCCN1CCOCC1 | . | . | . | . | . | 9
COc1cc(C(=S)N2CCOCC2)cc(OC)c1OS(=O)(=O)c1ccc(NC(C)=O)cc1 | -1% | 0% | -20% | 13µM* | -18% | 3
COc1cccc(CNC(=O)[C@@H]2[C@@H](CO)[C@@H]3Cn4c(ccc(-c5cncnc5)c4=O)[C@H]2N3C(C)=O)c1 | . | . | . | . | . | -101*
O=C(Nc1ccc(N2CCN(C(=O)c3ccccc3)CC2)cc1)c1ccc2c(c1)OCO2 | -23% | ? | 22µM* | -5% | -25% | -21
C/C(=N\Nc1cc(N2CCCCC2)nc(C)n1)c1ccc(Br)cc1 | . | 3.7µM* | 11µM* | -4% | . | -67*
N#C/C(=C\c1ccncc1)c1nc2ccccc2o1 | -30% | 13% | 9% | 4% | -18%[46.1 µM] | 178
Cc1ccc2c(Sc3ccc(Cl)cc3)c(C(=O)N3CCCCC3)[nH]c2c1 | -4%[46.1 µM] | . | . | . | ? | 9

Bioassay records from PubChem.
